Reference: PubChem BioAssay (EPA / NIEHS)
The source made the active and inactive calls. Rule for the calls: active = hit-call score of the fitted dose curve at least 0.9, where 1 is the maximum; inactive = score below 0.9.

What was measured:
Details in all cases: mRNA level, 48 h; actives raise or lower the signal
[1] = read-out: Fatty Acid-Binding Protein 1 (FABP1), FABP1 (gene 2168); assay: LTEA_HepaRG_FABP1: Life Technologies and Expression Analysis (LTEA) Assay for Fatty Acid-Binding Protein 1 (FABP1) using HepaRG (AID 2283494)
How it was run: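 Differentiated human HepaRG cells exposed 48 h in serum-free induction medium to eight half-log concentrations up to 100 uM (0.5% DMSO), duplicate. FABP1 mRNA by qRT-PCR, normalised to ACTB, GAPDH, POLR2A; bidirectional fitting against DMSO.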

[2] = read-out: Cytochrome P450 4A22 (Homo sapiens) (UniProt Q5TCH4); assay: LTEA_HepaRG_CYP4A22: Life Technologies and Expression Analysis (LTEA) Assay for Cytochrome P450 4A22 (CYP4A22) using HepaRG (AID 2283495)
How it was run: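 Cryopreserved HepaRG cells, plated and cultured 48 h, then switched to serum-free induction medium and treated 48 h (duplicates, up to 100 uM, half-log steps, 0.5% DMSO). Expression change of CYP4A22 was fitted bidirectionally against vehicle.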

[3] = read-out: Cytochrome P450 7A1 (Homo sapiens) (UniProt P22680); assay: LTEA_HepaRG_CYP7A1: Life Technologies and Expression Analysis (LTEA) Assay for Cytochrome P450 7A1 (CYP7A1) using HepaRG (AID 2283496)
How it was run: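 Gene expression endpoint in human HepaRG liver cells treated for 48 h with test chemicals (up to 100 uM, 0.5% DMSO). Values come from bidirectional concentration-response fitting versus DMSO.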

[4] = read-out: Glutathione S-Transferase (GSTA2), GSTA2 (gene 2939); assay: LTEA_HepaRG_GSTA2: Life Technologies and Expression Analysis (LTEA) Assay for Glutathione S-Transferase (GSTA2) using HepaRG (AID 2283497)
How it was run: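 Differentiated human HepaRG cells were exposed in duplicate for 48 h in serum-free induction medium, 8 points from 100 uM top in half-log steps, 0.5% DMSO. GSTA2 mRNA was measured by TaqMan qRT-PCR, normalized to ACTB, GAPDH and POLR2A; bidirectional fit versus DMSO.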

[5] = read-out: Glutamate-cysteine ligase catalytic (GCLC), GCLC (gene 2729); assay: LTEA_HepaRG_GCLC: Life Technologies and Expression Analysis (LTEA) Assay for Glutamate-cysteine ligase catalytic (GCLC) using HepaRG (AID 2283498)
How it was run: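 Differentiated HepaRG cells exposed 48 h in serum-free induction medium, eight-point half-log series topping at 100 uM in 0.5% DMSO, duplicates. GCLC mRNA by qRT-PCR normalized to ACTB, GAPDH and POLR2A, fitted bidirectionally versus DMSO.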

[6] = read-out: growth arrest and DNA damage 45 (GADD45G), GADD45G (gene 10912); assay: LTEA_HepaRG_GADD45G: Life Technologies and Expression Analysis (LTEA) Assay for growth arrest and DNA damage 45 (GADD45G) using HepaRG (AID 2283499)
How it was run: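 Human hepatic HepaRG line treated 48 h with chemicals (eight concentrations, half-log steps from 100 uM); transcript induction or repression of GADD45G scored by qRT-PCR versus DMSO vehicle.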

[7] = read-out: Glutamate-cysteine ligase regulatory (GCLM), GCLM (gene 2730); assay: LTEA_HepaRG_GCLM: Life Technologies and Expression Analysis (LTEA) Assay for Glutamate-cysteine ligase regulatory (GCLM) using HepaRG (AID 2283500)
How it was run: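 Human liver HepaRG cultures receive test chemicals for 48 hours at up to 100 uM in 0.5% DMSO. GCLM expression is measured by qRT-PCR and analysed for increases or decreases against vehicle.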

[8] = read-out: Heat shock 70 kDa protein 1 (HSPA1A), gene 3303; assay: LTEA_HepaRG_HSPA1A: Life Technologies and Expression Analysis (LTEA) Assay for Heat shock 70 kDa protein 1 (HSPA1A) using HepaRG (AID 2283502)
How it was run: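 HSPA1A induction in human HepaRG liver cells is measured after 48 h of chemical treatment (100 uM maximum, 0.5% DMSO vehicle). Expression comes from qRT-PCR normalized to endogenous controls.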

[9] = read-out: Hypoxia-inducible factor 1-alpha (Homo sapiens) (UniProt Q16665); assay: LTEA_HepaRG_HIF1A: Life Technologies and Expression Analysis (LTEA) Assay for Hypoxia-inducible factor 1 (HIF1A) Trancription factor using HepaRG (AID 2283503);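 note: HIF1A transcript by TaqMan qRT-PCR normalized to ACTB GAPDH and POLR2A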
How it was run: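 HepaRG, 48 h exposure, 8-pt half-log series from 100 uM, 0.5% DMSO vehicle, duplicates. Readout: HIF1A transcript by qRT-PCR (Fluidigm array), housekeeping-normalised. Bidirectional curve fit vs DMSO baseline.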

[10] = read-out: 3-Hydroxy-3-Methylglutaryl-CoA Synthase 2 (HMGCS2), HMGCS2 (gene 3158); assay: LTEA_HepaRG_HMGCS2: Life Technologies and Expression Analysis (LTEA) Assay for 3-Hydroxy-3-Methylglutaryl-CoA Synthase 2 (HMGCS2) using HepaRG (AID 2283504)
How it was run: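 Expression of HMGCS2 in human HepaRG liver cells is measured by qRT-PCR 48 h after dosing (highest 100 uM, half-log series, 0.5% DMSO). Values come from bidirectional concentration-response fitting with DMSO as baseline.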

[11] = read-out: HGF (gene 3082); assay: LTEA_HepaRG_HGF: Life Technologies and Expression Analysis (LTEA) Assay for Hepatocyte Growth Facto (HGF) using HepaRG (AID 2283505)
How it was run: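 Gain or loss of HGF mRNA in human HepaRG liver cells after 48 h chemical exposure; eight concentrations up to 100 uM with 0.5% DMSO vehicle, quantified by TaqMan qRT-PCR.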

[12] = read-out: Intercellular Adhesion Molecule 1 (ICAM1), ICAM1 (gene 3383); assay: LTEA_HepaRG_ICAM1: Life Technologies and Expression Analysis (LTEA) Assay for Intercellular Adhesion Molecule 1 (ICAM1) using HepaRG (AID 2283507)
How it was run: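 Gain or loss of transcript in HepaRG hepatic cells is quantified by qRT-PCR after 48 h chemical exposure (up to 100 uM, half-log steps), with DMSO as baseline.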

[13] = read-out: Insulin-like growth factor-binding protein 1 (IGFBP1), IGFBP1 (gene 3484); assay: LTEA_HepaRG_IGFBP1: Life Technologies and Expression Analysis (LTEA) Assay for Insulin-like growth factor-binding protein 1 (IGFBP1) using HepaRG (AID 2283508)
How it was run: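 mRNA induction or loss was quantified by qRT-PCR after 48 h chemical exposure of human HepaRG cells, with 0.5% DMSO as vehicle and baseline. Concentration-response over eight points up to 100 uM.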

[14] = read-out: Interleukin 6 (IL6), IL6 (gene 3569); assay: LTEA_HepaRG_IL6: Life Technologies and Expression Analysis (LTEA) Assay for Interleukin 6 (IL6) using HepaRG (AID 2283509)
How it was run: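 HepaRG cells exposed in duplicate for 48 h to eight half-log concentrations, top 100 uM, in 0.5% DMSO serum-free induction medium. mRNA measured by qRT-PCR, normalized to ACTB, GAPDH and POLR2A. Bidirectional fit versus DMSO.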

[15] = read-out: Interleukin 6 Receptor (IL6R), IL6R (gene 3570); assay: LTEA_HepaRG_IL6R: Life Technologies and Expression Analysis (LTEA) Assay for Interleukin 6 Receptor (IL6R) using HepaRG (AID 2283510);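 for AC50: TaqMan qRT-PCR signal normalized to ACTB GAPDH and POLR2A housekeeping genes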
How it was run: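 Concentration-response in human liver HepaRG cells: eight concentrations from 100 uM downward by half-logs, 48 h exposure, 0.5% DMSO vehicle. IL6R mRNA change measured by qRT-PCR and fitted in both directions relative to vehicle.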

[16] = read-out: Potassium channel subfamily K member 1 (KCNK1), KCNK1 (gene 3775); assay: LTEA_HepaRG_KCNK1: Life Technologies and Expression Analysis (LTEA) Assay for Potassium channel subfamily K member 1 (KCNK1) using HepaRG (AID 2283511)
How it was run: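 Differentiated HepaRG cells, 48 h exposure in serum-free induction medium with 0.5% DMSO; 8 concentrations, half-log from 100 uM, duplicate. KCNK1 mRNA by qRT-PCR, normalized to ACTB, GAPDH, POLR2A; bidirectional fit vs DMSO.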

[17] = read-out: Keratin 19 (KRT19), KRT19 (gene 3880); assay: LTEA_HepaRG_KRT19: Life Technologies and Expression Analysis (LTEA) Assay for Keratin 19 (KRT19) using HepaRG (AID 2283512)
How it was run: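 Gene-expression endpoint in the human liver line HepaRG after 48 h exposure to up to 100 uM test chemical with 0.5% DMSO vehicle; KRT19 mRNA by qRT-PCR, analyzed bidirectionally versus DMSO.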

[18] = read-out: Insulin Like Growth Factor 1 (IGF1), IGF1 (gene 3479); assay: LTEA_HepaRG_IGF1: Life Technologies and Expression Analysis (LTEA) Assay for Insulin Like Growth Factor 1 (IGF1) using HepaRG (AID 2283506)
How it was run: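 Using human HepaRG liver cells, IGF1 transcript induction or suppression is measured 48 h after dosing across eight concentrations capped at 100 uM. Values derive from bidirectional concentration-response fitting with DMSO as baseline.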

Measured: AC50

Chain of Hypoxia-inducible factor 1-alpha (Homo sapiens) (Q16665 whole entry, looked up): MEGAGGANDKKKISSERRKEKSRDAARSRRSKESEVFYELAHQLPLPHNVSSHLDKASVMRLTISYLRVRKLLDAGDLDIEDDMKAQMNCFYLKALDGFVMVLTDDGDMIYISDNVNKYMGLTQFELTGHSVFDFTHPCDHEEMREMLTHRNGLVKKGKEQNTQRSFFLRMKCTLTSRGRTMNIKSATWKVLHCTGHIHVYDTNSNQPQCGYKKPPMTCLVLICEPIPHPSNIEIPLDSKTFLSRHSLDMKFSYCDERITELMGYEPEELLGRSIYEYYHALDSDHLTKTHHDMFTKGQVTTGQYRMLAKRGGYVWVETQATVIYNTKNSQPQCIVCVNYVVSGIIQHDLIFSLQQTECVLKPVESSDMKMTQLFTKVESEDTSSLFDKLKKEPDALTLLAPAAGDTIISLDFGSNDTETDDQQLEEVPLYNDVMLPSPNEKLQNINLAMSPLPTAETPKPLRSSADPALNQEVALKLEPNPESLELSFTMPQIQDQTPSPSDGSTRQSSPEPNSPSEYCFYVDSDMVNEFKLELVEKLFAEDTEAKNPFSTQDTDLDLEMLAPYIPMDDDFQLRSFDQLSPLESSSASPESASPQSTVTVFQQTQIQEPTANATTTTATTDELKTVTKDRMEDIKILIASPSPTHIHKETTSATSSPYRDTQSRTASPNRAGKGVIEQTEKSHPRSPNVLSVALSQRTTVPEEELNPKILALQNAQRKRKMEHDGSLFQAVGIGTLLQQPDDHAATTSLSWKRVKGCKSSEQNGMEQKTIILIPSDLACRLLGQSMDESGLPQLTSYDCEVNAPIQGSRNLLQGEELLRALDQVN

CCCCCCCC/C=C\CCCCCCCC(=O)OC[C@@H](O)[C@H]1OC[C@H](O)[C@H]1O
not listed: [18]
inactive: all other assays above

CCCCCCCC1CCC(=O)O1 (configuration not stated)
not listed: [2] | [3] | [11]
inactive: all other assays above

OCC(CO)(CO)CO
not listed: [18]
inactive: all other assays above

CCCOc1ccc(S(=O)(=O)N2CCN(CC)CC2)cc1-c1nc2c(CC)n(Cc3ccccn3)nc2c(=O)[nH]1
active: [1] 12.1 µM | [2] 9.92 µM | [3] 4.07 µM | [6] 77.9 µM | [8] 25.3 µM | [18] 14.5 µM | [13] 68.3 µM
inactive: all other assays above

OC(CCl)CCl
not listed: [18]
inactive: all other assays above

COS(C)(=O)=O
not listed: [18]
inactive: all other assays above

CC[C@H](C)C(=O)O[C@H]1C[C@H](O)C=C2C=C[C@H](C)[C@H](CC[C@@H](O)C[C@@H](O)CC(=O)O)[C@H]21
active: [1] 3.68 µM
not listed: [18]
inactive: all other assays above

OCCOCCOCCO
not listed: [18]
inactive: all other assays above

c1ccc2c(c1)-c1cccc3c1c-2cc1ccccc13
inactive: [5] | [7] | [9] | [12] | [14] | [16]
active: [1] 19.1 µM | [2] 29.1 µM | [3] 15.6 µM | [4] 17.9 µM | [6] 14 µM | [8] 18.5 µM | [10] 16.1 µM | [11] 50 µM | [13] 2.54 µM | [15] 11.1 µM | [17] 1.4 µM
